FBPA Giardia inh: inhibitors of Giardia lamblia fructose-1,6-bisphosphate aldolase. A8B2U2. Potency, µM (titrated, usually from 59.6 µM), for the others: top-dose activity, negative = inhibition, hits mostly inhibitors. purified Giardia FBPA. 290,000 tested, 0.71% active; also: % is scaled to controls: 0 for no effect and ±100 for the full control effect; nearly all actives have a fitted effect of over 55% in size
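40 nM FBPA preincubated 10 min at RT with compound (up to 57.5 uM final), then substrate plus GAPDH/TPI/NAD/arsenate coupling and diaphorase/resazurin added. Fluorescence read after 20 min at RT, 525/598 nm.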
TbPYK inhibitor: blocks Trypanosoma brucei pyruvate kinase. TbPYK enzyme, Kinase-Glo Plus ATP luminescence, 45 min. Potency, µM (doses to about 76.8 µM), without a hit: at the highest dose activity, negative = inhibition, actives largely listed as inhibitors. 410,000 tested, 0.12% active; also: % is scaled to controls: 0 for no effect and ±100 for the full control effect; nearly all actives have a fitted effect of over 50% in size
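Luminescent Kinase-Glo Plus end-point after 45 min room-temperature reaction of T. brucei pyruvate kinase started with 130 uM ADP (final). Buffer TEA 50 mM pH 7.2 with KCl, MgCl2, BSA, Tween-20; titration-based qHTS with fitted concentration-effect curves.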
NS1 function inh: inhibitors of influenza NS1 protein function; 270,000 tested, 0.4% active; Potency, µM (titrated, usually from 46.1 µM), for the others: at the highest dose activity, positive = more growth; calls by dose curve; also: actives are rising curves; nearly all actives have a fitted effect of over 50% in size
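Recovery from NS1-induced slow growth read by OD600 in budding yeast switched to galactose assay medium (pH 6.0, -URA) at 1:100 dilution. Compound 23 nl per well; the matching strain lacking NS1 serves as control.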
LmPK inh: blocks Leishmania mexicana pyruvate kinase activity. Q27686. purified LmPK, Kinase-Glo ATP luminescence, 1 h. Potency, µM (titrated, usually from 57.5 µM), inactives show at the highest dose activity change, negative = inhibition, hits mostly inhibitors. 290,000 tested, 0.37% active. AID 1721; also: % is scaled to controls: 0 for no effect and ±100 for the full control effect
Target sequence (Q27686 whole entry, looked up): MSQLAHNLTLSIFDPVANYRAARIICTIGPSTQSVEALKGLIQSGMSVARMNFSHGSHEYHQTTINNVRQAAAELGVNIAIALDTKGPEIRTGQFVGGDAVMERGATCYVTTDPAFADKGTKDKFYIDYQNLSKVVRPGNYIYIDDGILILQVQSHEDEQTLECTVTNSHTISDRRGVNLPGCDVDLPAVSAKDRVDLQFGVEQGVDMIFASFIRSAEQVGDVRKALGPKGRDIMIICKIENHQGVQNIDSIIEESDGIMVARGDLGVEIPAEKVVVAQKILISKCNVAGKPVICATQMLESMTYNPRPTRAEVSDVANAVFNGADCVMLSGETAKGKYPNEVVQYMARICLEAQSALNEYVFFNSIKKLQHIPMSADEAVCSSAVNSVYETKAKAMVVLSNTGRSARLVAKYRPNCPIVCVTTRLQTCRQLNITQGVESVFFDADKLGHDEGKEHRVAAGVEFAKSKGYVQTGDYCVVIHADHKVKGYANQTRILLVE
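0.1 nM LmPK, 0.5 mM PEP, 0.1 mM ADP; 50 mM imidazole pH 7.2, 7 mM MgCl2, 50 mM KCl; 1 h RT. Kinase-Glo luminescence readout, normalized to no-enzyme (full inhibition) and uninhibited wells.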
AMA1 RON2 block: disrupts binding of P. falciparum AMA1 to RON2. AlphaScreen AMA1-biotinylated RON2 peptide binding. Potency, µM (highest dose often 58.2 µM), without a hit: at the top dose activity change, negative = inhibition, hits mostly inhibitors. 360,000 tested, 0.2% active;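 also: 0% = vehicle wells and -100% = peptide control; nearly all actives have a fitted effect of over 45% in size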
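AMA1 (3D7) with his tag at 25 nM final met compounds first, then biotinylated RON2 peptide at 25 nM; detection used donor plus acceptor beads, 10 µg/mL apiece, read by AlphaScreen after 30 min at room temperature.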
The depositor's hits bear a star; ? = inconclusive; . = no result shown; [ ] = remark or other dose. This is a sample that favours compounds with a hit; in the whole collection about 1.2% have one here. Unless noted, calls follow the shape of the dose curve; as a rule, active = well fitted curve in the direction sought with a large enough effect; inconclusive = small, poorly fitted or top-dose-only effect, or another doubt; inactive = no such curve, though single readings can be large; an effect the other way counts as inactive or inconclusive. Potency is read from the fitted curve at half-maximal effect.

SMILES | FBPA Giardia inh | TbPYK inhibitor | NS1 function inh | LmPK inh | AMA1 RON2 block
CC1=NN(c2ccccc2)C(=O)/C1=C/N(C)C | -27.9% | 12.6% | 2.7% | -10.4% | 3.1%
CCCCCCCCCCCCCCCCCC(=O)OC(CC(=O)O)C[N+](C)(C)C (stereo unspecified) | 0.4% | . | -18.3% | . | .
COc1ccc2nc(Nc3sc4c(c3C(N)=O)CCCC4)sc2c1 | -24.9% | 2.82µM* | 12.2% | -26.9% | 20.1%
O=[N+]([O-])c1ccc(Sc2nc3ccccc3o2)c([N+](=O)[O-])c1 | -18.3% | -2.4% | -161.3% | 5.4% | 26.7µM*
COc1ccc(OC)c(NS(=O)(=O)c2ccc(-c3cc(C)no3)s2)c1 | . | -3.4%[15.4 µM] | . | . | .
CN(Cc1ccccc1)c1cc2c(c3c1ccn3C)C1CCC2O1 (stereo unspecified) | . | -17.8% | . | . | 14.1µM*
COc1ccc(C(=O)c2coc3c2C(=O)C(=O)c2ccccc2-3)cc1 | 7.06µM* | -3.2% | -80.2% | 5.4% | -23.2%
CC(C)(C)C1CCC2(CC1)CCN(CCCN1CCOCC1)CC2 | . | . | -8.1% | . | .
Cc1cnc(C(=O)Nc2ccccc2F)cn1 | 6.7% | -27.2% | -4.0% | 17.8µM* | 17.8%
CC(=O)Oc1cc(OC(C)=O)c2c(=O)cc(-c3ccc(OC(C)=O)c(OC(C)=O)c3)oc2c1 | 3.0% | . | . | . | .
O=C(CCS(=O)(=O)c1ccc(Br)s1)Nc1cc(C(F)(F)F)cc(C(F)(F)F)c1 | . | -4.7% | . | . | .
COc1ccc(NC2=CC(c3ccc(OC)c(OC)c3)N(c3ccc(OC)cc3)C2=O)cc1 (stereo unspecified) | -16.4% | -16.2% | 8.91µM* | -1.4% | ?
Cc1ccc2oc(C(=O)Nc3sc4c(c3C(=O)NCc3ccccc3)CCCC4)cc(=O)c2c1 | . | 2.0% | . | . | .
O=C1/C(=C\c2cccnc2)CCc2ccccc21 | 0.1% | 5.5% | -195.4% | 15.8µM* | -1.1%
CCCCc1n[nH]c(=S)n1Cc1ccccc1 | -4.4% | ? | 5.8% | 0.3% | 77.2%
COc1cc(OC)c(/C=N/n2c(C3CCCCC3)n[nH]c2=S)c(OC)c1 | 0.7% | 8.91µM* | 5.7% | ? | 80.9%
CC(C)Cn1c(-c2csc3c2CCCC3)n[nH]c1=S | -1.3% | ? | -66.3% | 10µM* | 24.2%
Cc1ccc(-c2n[nH]c(=S)n2/N=C/c2ccc(C)o2)cc1 | 8.1% | 2.51µM* | 20.2% | -12.9% | 15.4%[2.32 µM]
COc1cc2cc(CN(Cc3nnnn3Cc3ccco3)C3CCCCC3)c(=O)[nH]c2cc1OC | 10µM* | 2.4% | -7.7% | 16.3% | -2.9%
COc1ccc2[nH]c(C(=O)Nc3cccc(C)n3)cc2c1 | -0.3% | -25.1% | 7.4% | 28.2µM* | -2.5%
Cn1cccc1/C=N/n1c(-c2ccccc2)n[nH]c1=S | -12.6% | ? | 5.8% | 7.94µM* | 87.1%
O=S(=O)(O)c1ccc2c(N=Nc3c(O)ccc4ccccc34)cccc2c1 | . | . | 0.0% | . | .
C=CC(=O)Nc1cccc(Oc2ccnc(Nc3ccc(N4CCN(C)CC4)cc3)n2)c1 | . | -11.1% | . | . | ?
CC(C)(C)C1=CC=C(C(C)(C)C)C(=O)C1=O | 7.92µM* | . | -0.6% | 22.4µM* | .
O=C(O)CC1=C(O)C(=O)N(c2ccccc2)C1c1ccccc1 (stereo unspecified) | 19.9% | -4.1% | ? | -4.4% | -3.1%
SMILES | FBPA Giardia inh | TbPYK inhibitor | NS1 function inh | LmPK inh | AMA1 RON2 block
O[C@@H](CNC[C@H](O)[C@H]1CCc2cc(F)ccc2O1)[C@@H]1CCc2cc(F)ccc2O1 | . | 0.0% | . | . | .
CC12C=CC(=O)C=C1CCC1C2C(O)CC2(C)C1CCC2(O)C(=O)COC(=O)CCC(=O)O (stereo unspecified) | . | -5.7% | . | . | .
c1ccc(-c2noc(-c3ccco3)n2)nc1 | 1.5% | -11.7% | 12.8% | 15.8µM* | 39.6%
Cc1nc2cnc(N3CCNCC3)nc2n(C2CC2)c1=O | -1.7% | 0.0% | . | . | .
COc1ccc(N2C(=O)NC(=O)/C(=C\c3ccccc3[N+](=O)[O-])C2=O)cc1 | -6.8% | ? | 5.0% | -3.0% | -3.0%
N.N.N.N.N.N.N.N.N.N.N.N.N.N.O.O.[Cl-].[Cl-].[Cl-].[Cl-].[Cl-].[Cl-].[Ru].[Ru].[Ru] | . | . | -44.4% | . | .
COC(=O)[C@H](Cc1ccccc1)NC(=O)O[C@@H]1C(=O)c2cc(Br)ccc2O[C@H]1c1ccc2c(c1)OCO2 | -0.2% | . | . | . | .
Oc1cccc(/C=N/Nc2nn3cnnc3c3ccccc23)c1 | -6.9% | 2.4% | -3.1% | 14.1µM* | 38.3%
S=c1[nH]nc(-c2ccccc2)n1Cc1ccccc1 | 6.1% | ? | 9.0% | 10µM* | 57.8%
O=C(Cc1ccc(S(=O)(=O)N2CCOCC2)s1)Nc1nc2c(s1)CCCC2 | 15.8µM* | 6.2% | 23.2% | -0.6% | -0.7%
Cc1nc(Cl)sc1C(=O)Nc1ccc(F)cc1 | . | -0.5% | . | . | 1.4%
O=[N+]([O-])c1cc2no[n+]([O-])c2cc1N1CCCCC1 | . | 14.1µM* | . | . | -26.2%
CCOCCCn1c(-c2ccc(Cl)cc2)n[nH]c1=S | 6.9% | 8.91µM* | 9.4% | ? | 19.1%
Cc1nc2c(s1)sc1ccccc12 | 0.1% | 1.8% | -8.2% | -10.5% | -2.6%
C/C=C/c1cc(CN2CCN(c3ccccc3)CC2)c(O)c(OC)c1 | -13.0% | -0.9% | . | 0.7% | -29.4%
CCOC(=O)c1c(C)n(Cc2ccc(F)cc2)c2ccc(O)cc12 | -12.2% | ? | 2.3% | 17.8µM* | -2.9%
Cn1c(/N=C/c2ccc3c(c2)OCO3)nc2ccccc21 | -23.7% | -15.4% | 9.3% | 12.6µM* | 1.7%
Cc1cccc(-n2c(CNC(=O)c3ccc(S(=O)(=O)N4CCCC4)cc3)n[nH]c2=S)c1 | -3.4% | 14.1µM* | 3.9% | -10.0% | 13.8%
Cc1ccc(OCC(=O)Nc2nnc(SCc3cc(=O)c4ccccc4[nH]3)s2)cc1 | . | 28.2µM* | . | . | .
Cc1cc(C)cc(Nc2cc(=O)n(C3CCCCC3)c(=O)[nH]2)c1 | 0.5% | -6.2% | 7.5% | -4.6% | 2.8%
O=c1cc[nH]c(=S)[nH]1 | 15.8µM* | 1.6% | . | . | .
O=[N+]([O-])c1c(Nc2ccccn2)cc(Cl)c2nonc12 | 0.446µM* | -1.7% | -87.3% | -8.7% | -17.8%
c1ccc(Cn2c(SCc3nc4ccccc4s3)nnc2-c2ccco2)cc1 | -2.0% | 28.2µM* | -38.1% | 3.5% | ?
Cc1ccc2nc(-c3cccnc3)oc2c1 | -2.1% | -3.8% | -8.6% | ? | ?
O=C(CSc1nc2cc([N+](=O)[O-])ccc2n1-c1ccccc1)NCc1ccc2c(c1)OCO2 | 7.92µM* | 3.9% | 3.98µM* | 6.7% | 9.0%
COc1ccc(-c2n[nH]c(=S)n2Cc2ccccc2)cc1 | 6.0% | ? | 22.7% | ? | 60.5%
Cc1cc(C)cc(-n2c(SCC(=O)NCc3ccc4c(c3)OCO4)nc3ccccc3c2=O)c1 | 7.8% | -2.2% | 4.1% | 0.3% | -0.5%
CN(C)C(=O)c1ccc(-c2ccc3ncnc(N4CCC(C(=O)O)CC4)c3c2)cc1 | -8.0% | . | . | . | .
Cc1cc(Br)ccc1NC(=O)C(NS(=O)(=O)c1cccs1)c1ccccc1 (stereo unspecified) | . | -0.4% | . | . | .
COc1ccc2c(c1)C(c1ccccc1OC)CC(=O)O2 (stereo unspecified) | 1.9%[89.2 µM] | . | . | . | .
